# Screen size: about 69,000 compounds; about 1,000 (1.4%) showed an effect of 50% or more. Only a selection was taken, and strong results are over-represented in it overall.
# Tested on: Leishmania donovani
# Assay: Leishmania intramacrophage assay
# Format: functional, organism-based
# Parameters: scale not given: in the data most compounds retested in dose-response had high values
compound,measurement,setting,value
O=C(CC1=CCCCC1)Nc1ccc(CN2C(=O)CCC2=O)cc1,Percent Effect,"30.3 µM, […]",-19.22%
CC(=O)N[C@@H]1CN(C2CCN(c3ccccc3F)CC2)C[C@H]1C(C)C,Percent Effect,"30.3 µM, […]",-2.556%
C[C@@H]1CN(C2CCN(c3ccccc3F)CC2)C[C@]1(C)O,Percent Effect,"30.3 µM, […]",31.62%
C[C@@H]1CN(C2CCN(c3ccccc3F)CC2)CC[C@]1(C)O,Percent Effect,"30.3 µM, […]",62.06%
CCC(O)CN1CCN(C(=O)c2cccn2Cc2ccccc2)CC1 (stereo not drawn),Percent Effect,"30 µM, 30.03 µM",13.25%
Cn1cc(C(=O)N[C@H]2CN(Cc3nccs3)[C@@H]3CCCO[C@H]23)cn1.O=C(O)C(F)(F)F,Percent Effect,"30.3 µM, […]",15.38%
CC(NCc1ccncc1)c1cc2c(cc1Br)OCCO2 (stereo not drawn),Percent Effect,"30.3 µM, […]",16.23%
CC(NCc1cccc2c1OCCO2)c1cc2c(cc1Br)OCCO2 (stereo not drawn),Percent Effect,"30.3 µM, […]",73.82%
CC(NCc1ccccn1)c1cc2c(cc1Br)OCCO2 (stereo not drawn),Percent Effect,"30.3 µM, […]",16.93%
O=C(NCCNc1ncccn1)N1CCN(c2nccs2)CC1,Percent Effect,"30.3 µM, […]",13.95%
CS(=O)(=O)Cc1cc(F)ccc1NCc1nnsc1Cl,Percent Effect,"30.3 µM, […]",-4.772%
Cn1ccnc1CN1CCC2(COCCN(Cc3ccsc3)C2)C1 (stereo not drawn),Percent Effect,"30 µM, 30.03 µM",46.66%
Cn1ccnc1CN1CCC2(CC1)COCCN(c1ncccn1)C2,Percent Effect,"30.3 µM, […]",59.31%
Cn1ccnc1CN1CCC2(CC1)COCCN(S(C)(=O)=O)C2.O=C(O)C(F)(F)F,Percent Effect,"30.3 µM, […]",39.8%
NCC(=O)N1CCC2(CC1)CN(C(=O)Cc1ccc(Cl)cc1)CCO2,Percent Effect,"30.3 µM, […]",-4.476%
Cc1nccn1C1CCCN(C(=O)c2cccc(Cn3ccnc3)c2)C1 (stereo not drawn),Percent Effect,30 µM,43.46%
CCN(CCO)C[C@@H]1CN(C(=O)c2sc3ccccc3c2C)C[C@@H]1CO,Percent Effect,"30.3 µM, […]",-0.1561%
CN(CCC#N)C(=O)Cc1csc(-c2ncccn2)n1,Percent Effect,"30.3 µM, […]",54.73%
CN(CC1CC1)C(=O)Cc1csc(-c2ncccn2)n1,Percent Effect,"30.3 µM, […]",39.01%
COc1ccc(-c2nc(CC(=O)N(C)CCC#N)cs2)cc1OC,Percent Effect,"30.3 µM, […]",0.3942%
COCC1CCCCN1C(=O)c1cc(-c2cccc(OC)c2)n[nH]1 (stereo not drawn),Percent Effect,"30.3 µM, […]",-0.5575%
COCC(=O)NCCc1nc(N(C)C)ncc1-c1ccncc1,Percent Effect,"30.3 µM, […]",29.7%
Cn1cc(C(=O)N2CC[C@@H]3[C@@H]2CCN3Cc2cccc(F)c2)cn1.O=C(O)C(F)(F)F,Percent Effect,"30 µM, 30.03 µM",2.666%
Cn1cc(C(=O)N2CC[C@@H]3[C@@H]2CCN3Cc2ccccc2)cn1.O=C(O)C(F)(F)F,Percent Effect,"30.3 µM, […]",4.091%
Cn1cc(CN2CC[C@@H]3[C@@H]2CCN3C(=O)c2cccc(F)c2)cn1.O=C(O)C(F)(F)F,Percent Effect,"30.3 µM, […]",56.05%
Cc1oncc1C(=O)N1CC[C@H]2CO[C@H](CN3CCCC3)[C@H]2C1,Percent Effect,"30.3 µM, […]",5.899%
COc1c(CNC2CCc3c(F)cccc32)c(C)nn1C.Cl (stereo not drawn),Percent Effect,30 µM,34.02%
COc1c(CNC2CCSc3ccc(F)cc32)c(C)nn1C.Cl (stereo not drawn),Percent Effect,"30 µM, 30.03 µM",60.68%
COc1c(CNC2CCCOc3ccc(F)cc32)c(C)nn1C.Cl (stereo not drawn),Percent Effect,"30.3 µM, […]",19.28%
COc1c(CNC2CCc3cc(F)ccc32)c(C)nn1C.Cl (stereo not drawn),Percent Effect,"30 µM, 30.03 µM",46.26%
COc1c(CNC2CCc3c(Cl)cccc32)c(C)nn1C.Cl (stereo not drawn),Percent Effect,"30 µM, 30.03 µM",56.04%
COc1c(CNC2CCOc3c(Cl)cccc32)c(C)nn1C.Cl (stereo not drawn),Percent Effect,"30.3 µM, […]",30.91%
COc1ccc(F)c(CNC2CCCc3nc(N(C)C)ncc32)c1 (stereo not drawn),Percent Effect,"30.3 µM, […]",34.48%
O=C(c1ccc(Cl)cc1)N1CC2(CCNC2)OCc2ccccc21 (stereo not drawn),Percent Effect,"30.3 µM, […]",67.31%
O=C(c1ccccc1)N1CC2(CCNC2)OCc2ccccc21 (stereo not drawn),Percent Effect,"30.3 µM, […]",23.45%
O=C(C1CCCC1)N1CC2(CCNC2)OCc2ccccc21 (stereo not drawn),Percent Effect,"30.3 µM, […]",12.94%
Cc1noc(CSc2ccc(C(F)(F)F)cn2)n1,Percent Effect,"30.3 µM, […]",27.73%
CCCc1nc(C)c(C(=O)NCCn2ccnc2)s1,Percent Effect,"30.3 µM, […]",-7.791%
Cl.Clc1cccc(N[C@H]2CCCN[C@H]2Cc2ccccc2)c1,Percent Effect,"30.3 µM, […]",98.49%
Cl.Cl.Clc1cccc(C[C@@H]2NCCC[C@@H]2Nc2cccc(Cl)c2)c1,Percent Effect,"30.3 µM, […]",98%
O=C(Cc1cccc(Cl)c1)N[C@@H]1CCNC[C@H]1O,Percent Effect,"30 µM, 30.03 µM",-4.847%
O=C1NCCCc2[nH]c(Cc3cccc(Cl)c3)nc21,Percent Effect,"30.3 µM, […]",16.75%
CCOc1ccc(Cl)cc1C1CCCN1.Cl (stereo not drawn),Percent Effect,"30 µM, 30.03 µM",7.031%
O=C(NCCc1cccc(Cl)c1)C1CCOCC1,Percent Effect,"30.3 µM, […]",-10.81%
Cl.O=C(OCC1CCCN1)c1cccc(NC(=O)c2ccco2)c1 (stereo not drawn),Percent Effect,"30.3 µM, […]",19.64%
O=C(C[S+]([O-])Cc1cccc(Cl)c1)NC1CCCC1 (stereo not drawn),Percent Effect,"30.3 µM, […]",13.89%
Cl.Cl.Clc1cccc(C[C@@H]2NCCC[C@@H]2Nc2ccccc2)c1,Percent Effect,"30.3 µM, […]",98.87%
CCn1cc2c(n1)C(COC)CN(Cc1ccccn1)C2 (stereo not drawn),Percent Effect,"30 µM, 30.03 µM",-30.8%
O=C(c1csc(-c2ncccn2)n1)N1CCN(C2CCCC2)CC1,Percent Effect,"30.3 µM, […]",15.8%
COc1cc(N2C[C@@H]3COC[C@]3(COc3ccc(C#N)cn3)C2)ncn1,Percent Effect,"30 µM, 30.03 µM",56.85%
COc1cc(N2C[C@@H]3COC[C@]3(COc3ccccn3)C2)ncn1.O=C(O)C(F)(F)F.O=C(O)C(F)(F)F,Percent Effect,"30.3 µM, […]",12.8%
N#Cc1ccc(OC[C@]23COC[C@H]2CN(c2ncccn2)C3)nc1,Percent Effect,"30.3 µM, […]",-11.64%
Cc1csc(NC(=O)[C@@H]2C[C@H]3[C@H](CCN3S(C)(=O)=O)O2)n1,Percent Effect,"30.3 µM, […]",37.69%
CCOCCNc1nc(C2CCCC2)nc2c1cnn2C,Percent Effect,"30 µM, 30.03 µM",33.9%
Cn1ncc2c(NCCOc3ccc(F)cc3)nc(C3CCCC3)nc21,Percent Effect,"30 µM, 30.03 µM",50.15%
Cn1ncc2c(NCCCOc3cccnc3)nc(C3CCCC3)nc21,Percent Effect,"30.3 µM, […]",7.938%
CC[C@H]1CN(C(=O)C2CC2)CC[C@H]1CC(=O)NCCN1CCOCC1,Percent Effect,"30.3 µM, […]",-123.3%
CN(Cc1n[nH]c2c1CCCC2)C(=O)c1cccc(CCC(C)(C)O)c1,Percent Effect,"30.3 µM, […]",22.46%
CN(Cc1n[nH]c2c1CCC2)C(=O)c1cccc(CCC(C)(C)O)c1,Percent Effect,"30.3 µM, […]",57.38%
CN(Cc1cc[nH]n1)C(=O)c1cccc(CCC(C)(C)O)c1,Percent Effect,"30 µM, 30.03 µM",14.32%
N#Cc1ccc(CN2CCN(C(=O)c3cc(C4CC4)[nH]n3)CC2)cc1,Percent Effect,"30 µM, 30.03 µM",47.32%
CC(C)(C)CN(CCC#N)C(=O)c1cccc(CN2CCCC2)c1,Percent Effect,"30.3 µM, […]",15.51%
Cc1cccnc1C(=O)N1CCCC(c2[nH]ncc2S(C)(=O)=O)C1 (stereo not drawn),Percent Effect,"30 µM, 30.03 µM",-23.25%
CC(=O)N1CC[C@]2(O)CCN(Cc3nc(C)c[nH]3)C[C@@H]2C1,Percent Effect,"30.3 µM, […]",3.766%
O=C(O)C(F)(F)F.c1cnc(N2C[C@H]3CCN(CC4CC4)C[C@H]3C2)cn1,Percent Effect,"30.3 µM, […]",30.4%
O=C(C1CCCC1)N1C[C@@H]2CCN(c3cnccn3)C[C@@H]2C1.O=C(O)C(F)(F)F,Percent Effect,"30.3 µM, […]",10.31%
O=C(O)C(F)(F)F.O=C(O)C(F)(F)F.c1cnc(N2C[C@H]3CCN(CCN4CCCC4)C[C@H]3C2)cn1,Percent Effect,"30.3 µM, […]",50.81%
COC(=O)c1ccc(OC)c(OC23CCCN(CC2)C3)c1 (stereo not drawn),Percent Effect,"30.3 µM, […]",-2.222%
COc1ccc(SCC2CNc3nc4ccccc4c(=O)n32)cc1 (stereo not drawn),Percent Effect,"30.3 µM, […]",24.33%
O=C(NCCNc1ccc(C(F)(F)F)cn1)c1ccc(F)cc1Cl,Percent Effect,30 µM,35.81%
Cc1nccn1CCC1CCCCN1Cc1ccncc1 (stereo not drawn),Percent Effect,"30 µM, 30.03 µM",14.55%
Cc1nccn1CCC1CCCCN1Cc1ccc(O)cc1Cl (stereo not drawn),Percent Effect,"30.3 µM, […]",62.65%
Cc1cc2c(cc1CN1CCCCC1CCn1ccnc1C)OCO2 (stereo not drawn),Percent Effect,"30.3 µM, […]",16.68%
COc1ccc(CCN2CCCC(CN(C)Cc3ccc(C)o3)C2)cc1 (stereo not drawn),Percent Effect,"30 µM, 30.03 µM",48.36%
COc1ccccc1CCN1CCCC(CN(C)Cc2c[nH]c(C)n2)C1 (stereo not drawn),Percent Effect,"30.3 µM, […]",23.77%
COc1ccccc1CCN1CCCC(CN(C)Cc2ccc(C)o2)C1 (stereo not drawn),Percent Effect,"30.3 µM, […]",51.06%
CN(C)S(=O)(=O)N1CCC(Oc2ccc(C#N)cc2)CC1,Percent Effect,"30 µM, 30.03 µM",23.32%
COCCNC(=O)CCn1ncc2c(Cl)cccc21,Percent Effect,"30.3 µM, […]",-81.24%
CN(C)CCNC(=O)CCn1ncc2c(Cl)cccc21,Percent Effect,"30.3 µM, […]",55.96%
CN(C)C(=O)CNC(=O)CCn1ncc2c(Cl)cccc21,Percent Effect,"30 µM, 30.03 µM",13.94%
CCN(CC)CC(=O)NCc1cccnc1-n1cnc2ccccc21,Percent Effect,"30.3 µM, […]",12.53%
Cc1nc(CNc2ccc(C(=O)NCc3ccco3)cc2C)no1,Percent Effect,"30.3 µM, […]",3.169%
COc1cc(N2CC[C@@H](O)[C@@H]2Cc2ccccc2)ncn1,Percent Effect,"30.3 µM, […]",51.86%
COc1cc(N2CC[C@H](O)[C@@H]2Cc2ccccc2)ncn1,Percent Effect,"30.3 µM, […]",33.09%
COc1cc(N2CC[C@H](O)[C@@H]2Cc2cccnc2)ncn1,Percent Effect,"30.3 µM, […]",5.968%
Cc1cc(C(=O)N2CC[C@@]3(C[C@@H](NS(C)(=O)=O)CCO3)C2)no1,Percent Effect,"30.3 µM, […]",13.02%
O=C(CCn1cncn1)NCCOc1cccc(Cl)c1,Percent Effect,"30.3 µM, […]",-12.3%
Cc1c(C(C)NC2CCN(C(C)C)CC2)cnn1-c1ccc(F)cc1F (stereo not drawn),Percent Effect,"30.3 µM, […]",61.65%
Cc1c(C(C)NC2CCCC2)cnn1-c1ccc(F)cc1F (stereo not drawn),Percent Effect,"30.3 µM, […]",6.771%
CC(=O)N1CCC(NC(C)c2cnn(-c3ccc(F)cc3F)c2C)CC1 (stereo not drawn),Percent Effect,"30.3 µM, […]",3.786%
CCN(CCOC)C(=O)c1ccc2c(c1)nc(N1CC[C@H](O)C1)n2C,Percent Effect,"30.3 µM, […]",20.98%
COc1c(CNCc2ccc3c(c2)OCCO3)c(C(C)C)nn1C,Percent Effect,30 µM,-2.541%
CCc1nc(C)c(CN2CCN(c3ncnc4scc(C)c34)CC2)[nH]1,Percent Effect,"30.3 µM, […]",-3.854%
Cc1n[nH]c(CN2CCN(c3ncnc4scc(C)c34)CC2)c1Cl,Percent Effect,"30.3 µM, […]",71.39%
CCc1nc(C)c(CN2CCN(c3ncnc4c(C)csc34)CC2)[nH]1,Percent Effect,"30.3 µM, […]",24.01%
Cc1ccccc1CCNC(=O)C1CC(=O)N(CC(F)(F)F)C1 (stereo not drawn),Percent Effect,"30 µM, 30.03 µM",9.865%
O=C(NCCn1ccnc1)N1CCCC1c1ccc2c(c1)OCCO2 (stereo not drawn),Percent Effect,30 µM,14.25%
CC(C)(C(=O)NCc1n[nH]c(=O)[nH]1)c1ccc(F)cc1,Percent Effect,"30.3 µM, […]",17.25%

# Source: ChEMBL document CHEMBL3988442, “University of Dundee, Small-Polar-MMV Screening Library” (2021)
